Assay outcomes (PubChem)
G9a inh: qHTS Assay for Inhibitors of Histone Lysine Methyltransferase G9a; Histone-lysine N-methyltransferase EHMT2 (Homo sapiens), Q96KQ7; G9a H3K9 monomethylation, AlphaScreen, 2 h; 8.8% of 350,000 active; Potency, µM (top dose mostly 102 µM), for inactives: at the highest dose activity, negative = inhibition, hits mostly inhibitors; AID 504332, 2011; note: % is set by controls: 0 for no effect and ±100 for the full control effect; nearly all actives have a fitted effect of over 75% in size
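Quantitative HTS format: methyltransferase activity on a biotin-tagged H3K9 peptide is measured by AlphaScreen, using a rabbit anti-monomethyl-H3K9 antibody with streptavidin donor and anti-IgG acceptor beads. Final levels are 20 nM enzyme, 500 nM peptide, 20 uM SAM; 2 h RT.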
HP1b chromo inh: HTS for Inhibitors of HP1-beta Chromodomain Interactions with Methylated Histone Tails; AID 540317, 2011; AlphaScreen HP1-beta / biotin-H3K9me3 peptide binding; Chromobox protein homolog 1 (Homo sapiens), P83916; 0.56% of 390,000 active; Potency, µM (titrated, usually from 114 µM), for the others: at the top dose activity change, negative = inhibition, usual class: inhibitors; note: nearly all actives have a fitted effect of over 70% in size
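AlphaScreen: HP1-beta (50 nM) preformed 30 min with biotin-H3(1-18)K9me3 peptide (50 nM) in PBS pH 7.4, 0.01% Tween-20. Compound added for 30 min at RT, then streptavidin donor/nickel chelate acceptor beads (10 ug/mL) for 30 min.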
ALOX12 inh: Primary qHTS assay for inhibitors of human arachidonate 12S-lipoxygenase (ALOX12): Round 2; Potency, µM (series often up to 108 µM), without a hit: top-dose activity change, negative = inhibition, hits mostly inhibitors; 1.1% of 580,000 active; purified 12hLO, xylenol orange hydroperoxide absorbance; note: % is set by controls: 0 for no effect and ±100 for the full control effect
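Hydroperoxide product was detected by ferrous iron/xylenol orange as the 573 to 405 nm absorbance ratio. Arachidonic acid at 40 uM (final) was turned over for 30 min at room temperature by 150 nM human 12hLO, pH 7.0 Hepes buffer, after 15 min compound preincubation.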
BAZ2B inh: qHTS Assay for Inhibitors of BAZ2B | Bromodomain adjacent to zinc finger domain protein 2B (Homo sapiens), Q9UIF8 | AlphaScreen BAZ2B-H3K14Ac peptide displacement | Potency, µM (titrated, usually from 114 µM), for inactives: top-dose activity change, negative = inhibition, hits mostly inhibitors | 4.4% of 360,000 active; note: % is set by controls: 0 for no effect and ±100 for the full control effect; nearly all actives have a fitted effect of over 60% in size
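AlphaScreen displacement: compounds (up to 110uM) incubated 30 min at room temperature with a preformed 50 nM BAZ2B/50 nM biotinylated H3K14Ac peptide complex in PBS pH 7.4 with Tween-20. Donor and acceptor beads at 10 ug/mL final added, 20 min light-protected before reading.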
PLK1 PBD inh: qHTS for Inhibitors of PLK1-PDB (polo-like kinase 1 - polo-box domain): Primary Screen | AID 720504, 2013 | 2.8% of 360,000 active | Plk1 PBD binding of FITC phosphopeptide, fluorescence polarization | Serine/threonine-protein kinase PLK1 (Homo sapiens), P53350 | Potency, µM, for inactives: max response, negative = inhibition, usual class: inhibitors; note: series mostly up to about 57 µM; % is set by controls: 0 for no effect and ±100 for the full control effect; nearly all actives have a fitted effect of over 65% in size
JMJD2A Tudor: qHTS Assay for Inhibitors of JMJD2A-Tudor Domain | AlphaScreen JMJD2A-Tudor / H3K4me3 peptide binding | Potency, µM (series often up to 114 µM), for the others: at the top dose activity change, negative = inhibition, usual class: inhibitors | Lysine-specific demethylase 4A (Homo sapiens), O75164 | 4.4% of 390,000 active; note: % is set by controls: 0 for no effect and ±100 for the full control effect; nearly all actives have a fitted effect of over 50% in size
Target sequence (O75164 whole entry, looked up, the tested form may be a part): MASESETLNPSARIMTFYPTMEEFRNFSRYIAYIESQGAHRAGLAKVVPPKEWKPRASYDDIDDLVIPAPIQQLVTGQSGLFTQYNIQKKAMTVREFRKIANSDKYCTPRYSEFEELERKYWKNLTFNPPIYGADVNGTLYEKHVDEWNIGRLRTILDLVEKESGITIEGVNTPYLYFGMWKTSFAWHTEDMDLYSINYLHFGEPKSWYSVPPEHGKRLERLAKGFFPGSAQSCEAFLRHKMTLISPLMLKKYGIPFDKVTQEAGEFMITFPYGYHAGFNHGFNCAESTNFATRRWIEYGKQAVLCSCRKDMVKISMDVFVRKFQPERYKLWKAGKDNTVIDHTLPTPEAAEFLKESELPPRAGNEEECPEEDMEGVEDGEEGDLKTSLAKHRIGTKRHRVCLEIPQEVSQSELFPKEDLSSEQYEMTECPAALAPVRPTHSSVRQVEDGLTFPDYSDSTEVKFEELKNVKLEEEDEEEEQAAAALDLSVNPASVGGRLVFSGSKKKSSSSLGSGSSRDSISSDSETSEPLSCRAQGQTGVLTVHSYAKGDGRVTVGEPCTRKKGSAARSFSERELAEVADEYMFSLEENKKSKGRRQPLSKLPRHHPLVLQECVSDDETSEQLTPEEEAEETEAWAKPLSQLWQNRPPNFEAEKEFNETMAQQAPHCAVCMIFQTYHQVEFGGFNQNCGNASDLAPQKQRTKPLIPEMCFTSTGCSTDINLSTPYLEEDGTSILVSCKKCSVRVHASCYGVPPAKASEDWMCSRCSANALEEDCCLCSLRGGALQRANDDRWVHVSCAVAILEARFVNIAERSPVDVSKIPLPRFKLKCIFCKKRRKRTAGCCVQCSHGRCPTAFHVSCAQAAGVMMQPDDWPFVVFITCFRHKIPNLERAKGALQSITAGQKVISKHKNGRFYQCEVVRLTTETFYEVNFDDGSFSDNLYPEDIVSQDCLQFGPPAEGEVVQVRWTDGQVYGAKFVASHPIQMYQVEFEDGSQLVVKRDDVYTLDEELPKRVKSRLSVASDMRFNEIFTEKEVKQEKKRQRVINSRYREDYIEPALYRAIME
Starred values were filed as active, the others as inactive; [ ] = dose if it differs, or a comment. Rows were chosen to be rich in hits. Some 9% of all compounds tested hit in one or more screens of this group. Calls come from the whole dose curve; as a rule, active = well fitted curve in the direction sought with a large enough effect; inconclusive = small, poorly fitted or top-dose-only effect, or another doubt; inactive = no such curve, though single readings can be large; an effect the other way counts as inactive or inconclusive. Potency is the fitted concentration of half-maximal effect.

Screening O=C(c1cccc(S(=O)(=O)Nc2ccccc2Cl)c1)N1CCCCCC1 returned G9a inh -4%, HP1b chromo inh 13%, ALOX12 inh -14%, BAZ2B inh -3%, PLK1 PBD inh -7% and JMJD2A Tudor -9%.
CCCCC1=CC2=C(c3ccco3)C(=O)C(C)(OC(=O)c3ccc(OC)cc3)C(=O)C2=CN1CCOC (configuration not stated) was read as G9a inh inconclusive, HP1b chromo inh -38%, ALOX12 inh -5%, BAZ2B inh 40µM*, PLK1 PBD inh -17% and JMJD2A Tudor inconclusive.
O=C(O)C1CCN(S(=O)(=O)c2cccnc2)CC1 was read as G9a inh -33%, HP1b chromo inh 32%, ALOX12 inh 20%, BAZ2B inh -17%, PLK1 PBD inh -11% and JMJD2A Tudor -11%.
`O=C(CCC(=O)c1cccs1)NCc1cccnc1` gave G9a inh 1%, HP1b chromo inh 31%, ALOX12 inh 0%, BAZ2B inh -28%, PLK1 PBD inh -1% and JMJD2A Tudor -1%.
CC(=O)NC(CCS(C)(=O)=O)C(=O)Nc1ccc(F)cc1 (configuration not stated) was read as ALOX12 inh 10%.
`CC(C)NC(=O)C1(C)CN(S(C)(=O)=O)CC(=O)N1Cc1cccc(F)c1` (configuration not stated) gave ALOX12 inh 9% and PLK1 PBD inh -14%.
O=c1c(-c2ccc(Cl)cc2)c(C(F)(F)F)oc2c(CN3CCCCC3)c(O)ccc12 was read as G9a inh -25%[59 µM], HP1b chromo inh 43%, ALOX12 inh -19%, BAZ2B inh -17% and JMJD2A Tudor -9%.
COc1ccc2c(C)cc(N3CCOCC3)nc2c1 was read as G9a inh 11%, HP1b chromo inh 25%, ALOX12 inh 6%, BAZ2B inh 10%, PLK1 PBD inh 3% and JMJD2A Tudor 20%.
`CC(=O)c1ccc(NC(=O)CSc2nccn2Cc2ccc3c(c2)OCO3)cc1` gave G9a inh 18%[59 µM], HP1b chromo inh 8%[57 µM], ALOX12 inh inconclusive, BAZ2B inh inconclusive and JMJD2A Tudor -32%.
Screening COc1cccc(-n2c(CN3CCN(c4ccccc4)CC3)nc3ccc([N+](=O)[O-])cc3c2=O)c1 returned G9a inh 20µM*, HP1b chromo inh -8%, ALOX12 inh -17%, BAZ2B inh inconclusive, PLK1 PBD inh -11% and JMJD2A Tudor inconclusive.
Screening O=C(/C=C/c1ccco1)N1CCN(S(=O)(=O)c2cccs2)CC1 returned G9a inh 40µM*, HP1b chromo inh inconclusive, ALOX12 inh inconclusive, BAZ2B inh inconclusive, PLK1 PBD inh -25% and JMJD2A Tudor inconclusive.
`Cc1ccc(CN(Cc2cc3cc4c(cc3[nH]c2=O)OCCO4)Cc2nnnn2Cc2ccco2)cc1` gave G9a inh 13µM*, HP1b chromo inh -16%, ALOX12 inh -20%, BAZ2B inh -32%, PLK1 PBD inh -28% and JMJD2A Tudor -35%.
For CCCn1cc(SCC(=O)Nc2nnc(C)s2)c2ccccc21 the results were G9a inh inconclusive, HP1b chromo inh 39%, ALOX12 inh 4%, BAZ2B inh 0%, PLK1 PBD inh -4% and JMJD2A Tudor 1%.
Screening O=C(COC(=O)c1ccc(O)cc1)Nc1cc(C(F)(F)F)ccc1Cl returned G9a inh 7%, HP1b chromo inh 41%, ALOX12 inh -7%, BAZ2B inh 0%, PLK1 PBD inh 6% and JMJD2A Tudor 4%.
CC(=O)NC1=C(NC2CCS(=O)(=O)C2)C(=O)c2ccccc2C1=O (configuration not stated) was read as G9a inh 1.8µM*, HP1b chromo inh 45µM*, ALOX12 inh -28%, BAZ2B inh -19%, PLK1 PBD inh inconclusive and JMJD2A Tudor 20µM*.
CC(C)NC(=O)C1=NOC2CN(C(=O)NC(C)C)CC12 (configuration not stated) was read as ALOX12 inh 2%[12.5 µM].
CCOC(=O)CNC(=O)COc1coc(CN2CCN(c3ccc(F)cc3)CC2)cc1=O was read as G9a inh 3%, HP1b chromo inh 23%, ALOX12 inh -19%, BAZ2B inh -12%, PLK1 PBD inh -3% and JMJD2A Tudor 5%.
`Cc1nn(-c2ccccc2)c2nc(N)c(C#N)c(-c3ccc(O)c(O)c3)c12` gave G9a inh inconclusive, HP1b chromo inh 11%, ALOX12 inh 32µM*, BAZ2B inh inconclusive, PLK1 PBD inh 3% and JMJD2A Tudor inconclusive.
CC[n+]1cc(-c2ccccc2)nc(N2CCOCC2)n1 was read as G9a inh 10µM*, HP1b chromo inh 6%, ALOX12 inh inconclusive, BAZ2B inh -5%, PLK1 PBD inh -12% and JMJD2A Tudor 32µM*.
`CCNC(=S)N(Cc1ccco1)Cc1cc2cc3c(cc2[nH]c1=O)OCCO3` gave G9a inh 18%[59 µM], HP1b chromo inh 27%, ALOX12 inh 0%, BAZ2B inh 7%, PLK1 PBD inh -8% and JMJD2A Tudor 10%.
Screening O=C(O)c1ccccc1NS(=O)(=O)c1cccc(-n2sc3ccccc3c2=O)c1 returned G9a inh 1.3µM*, HP1b chromo inh -20%, ALOX12 inh 0.22µM*, BAZ2B inh 4µM*, PLK1 PBD inh 3.4µM* and JMJD2A Tudor 1.4µM*.
CN(C)c1ccc(/C=N/NC(=O)Cn2nnc3ccccc32)cc1 was read as G9a inh 14µM*, HP1b chromo inh -1%, ALOX12 inh 5%, BAZ2B inh -27%, PLK1 PBD inh 2% and JMJD2A Tudor -12%.
For Cc1ccccc1C(=O)OC1OC(=O)C(Cl)=C1Nc1ccc(C(=O)O)cc1 (configuration not stated) the results were G9a inh inconclusive, HP1b chromo inh inconclusive, ALOX12 inh -2%, BAZ2B inh 1%, PLK1 PBD inh 3.8µM* and JMJD2A Tudor 14µM*.
`Cn1c(N/N=C/c2c[nH]c3ccccc23)nc2ccccc21` gave G9a inh inconclusive, HP1b chromo inh -37%, ALOX12 inh 45µM*, BAZ2B inh 32µM*, PLK1 PBD inh -6% and JMJD2A Tudor 50µM*.
`COc1ccc(CCNCc2ccc(-c3ccccc3)cc2)cc1OC` gave HP1b chromo inh 11%, ALOX12 inh inconclusive, PLK1 PBD inh -4% and JMJD2A Tudor -34%.
